Experimental data from PubChem BioAssay (NCI).
The panel holds about 83,000 compounds, 20% with a hit somewhere; the sample as a whole holds those more often.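 96-well plates, one dose, 48 hours. Percent growth reported; active if below 10.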 Unmarked numbers belong to inactive results. Calls of active or inactive are those of the source.

What was measured:
Assay in all cases: NCI-60 one-dose screen, 48 h (100 = growth as untreated, 0 = no growth, -100 = all killed)
Conditions in all cases: 10 µM unless noted
NCI-H23 lung = tested on: NCI-H23 lung
NCI-H226 lung = tested on: NCI-H226 lung
NCI-H322M lung = tested on: NCI-H322M lung
HOP-62 NSCLC = tested on: HOP-62 NSCLC
NCI-H460 lung = tested on: NCI-H460 lung
HOP-92 NSCLC = tested on: HOP-92 NSCLC
NCI-H522 lung = tested on: NCI-H522 lung
A549/ATCC NSCLC = tested on: A549/ATCC NSCLC
786-0 renal = tested on: 786-0 renal
COLO 205 colon = tested on: COLO 205 colon
DU-145 prostate = tested on: DU-145 prostate
K-562 leukemia = tested on: K-562 leukemia
MALME-3M melanoma = tested on: MALME-3M melanoma
MDA-MB-231 breast = tested on: MDA-MB-231 breast
RXF 393 renal = tested on: RXF 393 renal
SF-268 CNS = tested on: SF-268 CNS
SF-295 CNS = tested on: SF-295 CNS
SF-539 CNS = tested on: SF-539 CNS
UACC-257 melanoma = tested on: UACC-257 melanoma
M14 melanoma = tested on: M14 melanoma

COc1ccc2[nH]c(O)c(N=Nc3nc(-c4ccc(Br)cc4)cs3)c2c1
growth (NCI-H23 lung): -6.52% (active)
growth (NCI-H226 lung): -36.4% (active)
growth (NCI-H322M lung): 28.2%
growth (HOP-62 NSCLC): -10.1% (active)
growth (NCI-H460 lung): -35.4% (active)
growth (HOP-92 NSCLC): -34.4% (active)
growth (NCI-H522 lung): 19.1%
growth (A549/ATCC NSCLC): -41.3% (active)
growth (786-0 renal): -81.3% (active)
growth (COLO 205 colon): -13.2% (active)
growth (DU-145 prostate): 16%
growth (K-562 leukemia): 17.9%
growth (MALME-3M melanoma): -36.3% (active)
growth (MDA-MB-231 breast): 35.7%
growth (RXF 393 renal): -64.2% (active)
growth (SF-268 CNS): 30.5%
growth (SF-295 CNS): 9.66% (active)
growth (SF-539 CNS): -68.4% (active)
growth (UACC-257 melanoma): 30.3%
growth (M14 melanoma): 14.4%

c1n[nH]cc1-c1nc2ccc3[nH]ncc3c2c2c1CC1(CC2)COC1
growth (NCI-H23 lung): 62%
growth (NCI-H226 lung): 66%
growth (NCI-H322M lung): 64%
growth (HOP-62 NSCLC): 77.7%
growth (NCI-H460 lung): 73.4%
growth (HOP-92 NSCLC): 92.1%
growth (NCI-H522 lung): -24.6% (active)
growth (A549/ATCC NSCLC): 95.9%
growth (786-0 renal): 60.6%
growth (COLO 205 colon): 24.6%
growth (DU-145 prostate): 62.7%
growth (K-562 leukemia): 33.9%
growth (MALME-3M melanoma): 29%
growth (MDA-MB-231 breast): 69.5%
growth (RXF 393 renal): -2.43% (active)
growth (SF-268 CNS): 63.6%
growth (SF-295 CNS): 104%
growth (SF-539 CNS): 26.6%
growth (UACC-257 melanoma): 66.4%
growth (M14 melanoma): 31.9%

C[C@H](NC(=O)c1ccc2c(-c3ccc(C(F)(F)F)cc3)cccc2c1)c1ccccn1
growth (NCI-H23 lung): 70.7%
growth (NCI-H226 lung): 28.3%
growth (NCI-H322M lung): 50.8%
growth (HOP-62 NSCLC): 77.3%
growth (NCI-H460 lung): 42.5%
growth (HOP-92 NSCLC): 25.5%
growth (NCI-H522 lung): 16.9%
growth (A549/ATCC NSCLC): 39.6%
growth (786-0 renal): 44.3%
growth (COLO 205 colon): 61.6%
growth (DU-145 prostate): 56.4%
growth (K-562 leukemia): 20.6%
growth (MALME-3M melanoma): 67%
growth (MDA-MB-231 breast): 59.9%
growth (RXF 393 renal): 13%
growth (SF-268 CNS): 58.9%
growth (SF-295 CNS): 32.5%
growth (SF-539 CNS): 62.3%
growth (UACC-257 melanoma): 64.3%
growth (M14 melanoma): 40.7%

COc1ccc(-c2cc(-c3ccccc3)c(C#N)c(=O)[nH]2)cc1S(N)(=O)=O
growth (NCI-H23 lung): 106%
growth (NCI-H226 lung): 103%
growth (NCI-H322M lung): 113%
growth (HOP-62 NSCLC): 97.6%
growth (NCI-H460 lung): 104%
growth (HOP-92 NSCLC): 110%
growth (NCI-H522 lung): 93.3%
growth (A549/ATCC NSCLC): 98.7%
growth (786-0 renal): 94.7%
growth (COLO 205 colon): 118%
growth (DU-145 prostate): 103%
growth (K-562 leukemia): 109%
growth (MALME-3M melanoma): 97.9%
growth (MDA-MB-231 breast): -18.1% (active)
growth (RXF 393 renal): 100%
growth (SF-268 CNS): 101%
growth (SF-295 CNS): 108%
growth (SF-539 CNS): 96.3%
growth (UACC-257 melanoma): 98.9%
growth (M14 melanoma): 99.7%

COc1ccc(-c2nc3ccc(-c4nnc(SCc5ccccc5)o4)cc3[nH]2)cc1OC
growth (NCI-H23 lung): 38.8%
growth (NCI-H226 lung): -26.7% (active)
growth (NCI-H322M lung): 46.7%
growth (HOP-62 NSCLC): -29.8% (active)
growth (NCI-H460 lung): -6.16% (active)
growth (HOP-92 NSCLC): -3.75% (active)
growth (NCI-H522 lung): 51.9%
growth (A549/ATCC NSCLC): 9.7% (active)
growth (786-0 renal): -33.5% (active)
growth (COLO 205 colon): 74.2%
growth (DU-145 prostate): 17.2%
growth (K-562 leukemia): 56.8%
growth (MALME-3M melanoma): 15.9%
growth (MDA-MB-231 breast): -34.4% (active)
growth (RXF 393 renal): -34.1% (active)
growth (SF-268 CNS): 35.2%
growth (SF-295 CNS): 55.4%
growth (SF-539 CNS): -44.5% (active)
growth (UACC-257 melanoma): 78.4%
growth (M14 melanoma): 40.7%

COc1sc(/C=N/NC(=O)c2[nH]c3ccc(Br)cc3c2-c2ccccc2)cc1Cl
growth (NCI-H23 lung): -41.9% (active)
growth (NCI-H226 lung): -17.8% (active)
growth (NCI-H322M lung): 13.3%
growth (HOP-62 NSCLC): -27% (active)
growth (NCI-H460 lung): 1.26% (active)
growth (HOP-92 NSCLC): -7.87% (active)
growth (NCI-H522 lung): -39% (active)
growth (A549/ATCC NSCLC): -20.2% (active)
growth (786-0 renal): -49.8% (active)
growth (COLO 205 colon): -60.9% (active)
growth (DU-145 prostate): -63.2% (active)
growth (K-562 leukemia): 9.98% (active)
growth (MALME-3M melanoma): 18.1%
growth (MDA-MB-231 breast): -68% (active)
growth (RXF 393 renal): -25.7% (active)
growth (SF-268 CNS): -17.2% (active)
growth (SF-295 CNS): -40.6% (active)
growth (SF-539 CNS): -85.3% (active)
growth (UACC-257 melanoma): 29%
growth (M14 melanoma): -3.6% (active)

Cc1[nH]nc2ccc3nc(-c4cnn(CCO)c4)c4c(c3c12)CCCC4
growth (NCI-H23 lung): 52.7%
growth (NCI-H226 lung): 28.6%
growth (NCI-H322M lung): 53.8%
growth (HOP-62 NSCLC): 65.6%
growth (NCI-H460 lung): 26.6%
growth (HOP-92 NSCLC): 35.9%
growth (NCI-H522 lung): 18.9%
growth (A549/ATCC NSCLC): 49.3%
growth (786-0 renal): 38.7%
growth (COLO 205 colon): 47.5%
growth (DU-145 prostate): 37.9%
growth (K-562 leukemia): 38.5%
growth (MALME-3M melanoma): 41%
growth (MDA-MB-231 breast): 40%
growth (RXF 393 renal): -6.62% (active)
growth (SF-268 CNS): 58.1%
growth (SF-295 CNS): 43.4%
growth (SF-539 CNS): 33.7%
growth (UACC-257 melanoma): 83.1%
growth (M14 melanoma): 27.4%

CCCCCCCCc1ccc(C(=O)Nc2ccc(C)cc2C(=O)O)cc1
growth (NCI-H23 lung): 85.2%
growth (NCI-H226 lung): 84.3%
growth (NCI-H322M lung): 91.1%
growth (HOP-62 NSCLC): 96.3%
growth (NCI-H460 lung): 88.4%
growth (HOP-92 NSCLC): 10.4%
growth (NCI-H522 lung): 73.2%
growth (A549/ATCC NSCLC): 66.8%
growth (786-0 renal): 89.6%
growth (COLO 205 colon): 119%
growth (DU-145 prostate): 95%
growth (K-562 leukemia): 59.4%
growth (MALME-3M melanoma): 92.2%
growth (MDA-MB-231 breast): 96.9%
growth (RXF 393 renal): 110%
growth (SF-268 CNS): 96%
growth (SF-295 CNS): 51.1%
growth (SF-539 CNS): 100%
growth (UACC-257 melanoma): 95.8%
growth (M14 melanoma): 104%
